Laboratory results published in PubChem BioAssay (Tox21).
Unmarked numbers belong to inactive results. Records with an inconclusive call do not appear. Where a call stands in place of a potency, no number is given. The source made the active and inactive calls. The call rests on the fitted dose curve; in most records, active means well fitted curve in the direction sought with a large enough effect in the repeat runs; inconclusive means weak or mixed curves; inactive means no such curve, though single readings can be large; an effect the other way counts as inactive or inconclusive.

Key:
[1] = Caspase-3/7 induction in HepG2 cells by small molecules, qHTS assay (AID 1346978); further: nearly all actives have a fitted effect of over 15% in size
Outline: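 Wild-type HepG2 cells (2,000/well) were settled 5 h at 37 C, 5% CO2, then exposed to compounds in DMSO for 17 h. Caspase-3/7 activity was read by luminescence 30 min after adding Caspase-Glo 3/7 reagent at room temperature.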

[2] = Caspase-3/7 induction in CHO-K1 cells by small molecules, qHTS cell viability counter screen (AID 1346979); further: nearly all actives have a fitted effect of over 35% in size
Outline: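 Cytotoxicity counter screen: CellTiter-Fluor added to compound-treated wild-type CHO-K1 cells at 16 h (37C, 5% CO2), fluorescence measured 1 h later; same wells as caspase-3/7 measurement.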

[3] = Caspase-3/7 induction in CHO-K1 cells by small molecules, qHTS assay (AID 1346980); further: nearly all actives have a fitted effect of over 15% in size
Outline: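 Wild-type cells were seeded at 1,500 per well and settled 5 hr at 37 C, 5% CO2, then exposed to DMSO-dissolved compounds for 17 hr. Caspase-Glo 3/7 reagent was added, and luminescence was read after 30min at room temperature.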

[4] = Caspase-3/7 induction in HepG2 cells by small molecules, qHTS cell viability counter screen (AID 1346981); further: series mostly up to about 92 µM; nearly all actives have a fitted effect of over 30% in size
Outline: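 Treatment of HepG2 cells with DMSO-delivered compounds ran 16 hr at 37 C following a 5-hr pre-incubation of 2,000 cells/well. CellTiter-Fluor fluorescence, read after 1 hr, served as the viability measure in a qHTS format.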

[5] = biological target: Nuclear receptor subfamily 1 group I member 2 (Homo sapiens) (UniProt O75469); test: Human pregnane X receptor (PXR) small molecule agonists, qHTS assay (AID 1346982); further: nearly all actives have a fitted effect of over 35% in size; further: potency means the concentration at half of the fitted maximal effect
Outline: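 Stable HepG2 line reporting PXR-mediated CYP3A4 expression via luciferase. Treatment: 24 hr with compounds in DMSO at 37 C. Detection: ONE-Glo luminescence.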

[6] = biological target: Nuclear receptor subfamily 1 group I member 2 (Rattus norvegicus) (UniProt Q9R1A7); test: Rat pregnane X receptor (rPXR) activation by small molecules, qHTS assay (AID 1346983); settings: rPXR luciferase reporter cells, One-Glo luminescence, 24 h; max activation: hits give high values; further: nearly all actives have a fitted effect of over 20% in size
Outline: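 Cell-based rPXR luciferase reporter assay, 2,000 cells per well, rested 5hr at 37 C before compound addition in DMSO, then 24 hr at 37 C. One-Glo reagent was added and luminescence read after 30 min at room temperature.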

[7] = biological target: Nuclear receptor subfamily 1 group I member 2 (Homo sapiens) (UniProt O75469); test: CYP3A4 induction through human pregnane X receptor (PXR) by small molecules, qHTS assay (AID 1346984); further: nearly all actives have a fitted effect of over 40% in size
Outline: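 After 24 h at 37C with compound, DPX-2 cells (HepG2, co-transfected PXR response element and CYP3A4 promoter-luciferase) got 3uM final P450-Glo Luciferin-IPA for 3 h; One-Glo luminescence followed.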

[8] = biological target: Nuclear receptor subfamily 1 group I member 2 (Homo sapiens) (UniProt O75469); test: Human pregnane X receptor (PXR) activation by small molecules, qHTS assay (AID 1346985); further: nearly all actives have a fitted effect of over 40% in size
Outline: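 DPX-2 cells (HepG2 co-transfected with a PXR response element and a CYP3A4-promoter luciferase construct) were seeded at 2,000 per well, rested 5 hr at 37C, then exposed to DMSO-dissolved compounds for 24 hr. Activation was read as luciferase luminescence.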

[9] = biological target: Cytochrome P450 2D6 (Homo sapiens) (UniProt P10635); test: Cytochrome P450 Family 2 Subfamily D Member 6 (CYP2D6) small molecule antagonists: luciferase reporter qHTS assay (AID 1671196); further: nearly all actives have a fitted effect of over 50% in size; further: potency means the concentration at half of the fitted maximal effect
Outline: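 Chemicals tested for interference with CYP2D6 activity; proluciferin substrate, NADPH regeneration, 1 h at room temperature, luminescent detection.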

[10] = biological target: Cytochrome P450 2C19 (Homo sapiens) (UniProt P33261); test: Cytochrome P450 Family 2 Subfamily C Member 19 (CYP2C19) small molecule antagonists: luciferase reporter qHTS assay (AID 1671197); further: nearly all actives have a fitted effect of over 65% in size; further: potency means the concentration at half of the fitted maximal effect
Outline: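 P450-Glo CYP2C19 system: enzyme-substrate mix with compound 10 min at room temperature, then NADPH regeneration solution, 1 h at 37C. Proluciferin-to-luciferin conversion detected by luminescence after 20 min with detection reagent; ketoconazole as positive control.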

[11] = biological target: Cytochrome P450 2C9 (Homo sapiens) (UniProt P11712); test: Cytochrome P450 Family 2 Subfamily C Member 9 (CYP2C9) small molecule antagonists: luciferase reporter qHTS assay (AID 1671198); further: nearly all actives have a fitted effect of over 50% in size; further: potency means the concentration at half of the fitted maximal effect
Outline: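 CYP2C9 activity was measured with a P450-Glo proluciferin substrate. Enzyme–substrate mix was held with compound for 10 min at room temperature, then NADPH regeneration solution was added for 1 h at 37C. Luciferin product was read as luminescence.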

[12] = biological target: Voltage-gated inwardly rectifying potassium channel KCNH2 (Homo sapiens) (UniProt Q12809); test: Human Ether-a-go-go-Related Gene (hERG) channel small molecule antagonists: fluorescence cell-based qHTS assay (AID 1671200); further: series mostly up to about 77 µM; nearly all actives have a fitted effect of over 50% in size
Outline: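 Thallium flux as potassium surrogate: FluxOR II dye loaded 1 h at room temperature into hERG-expressing U2OS cells, then stimulus buffer added after 10 min. Kinetic 480 nm excitation/540 nm emission read, 2 min.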

[13] = biological target: Cytochrome P450 3A4 (Homo sapiens) (UniProt P08684); test: Cytochrome P450 Family 3 Subfamily A Member 4 (CYP3A4) small molecule antagonists: luciferase reporter qHTS assay (AID 1671201); further: series mostly up to about 120 µM; nearly all actives have a fitted effect of over 50% in size
Outline: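 Recombinant human CYP3A4 converts a proluciferin substrate to luciferin over 1 h at room temperature after NADPH regeneration solution is added (compound preincubated 10 min); detection reagent stops reaction, luminescence read 20 min later as relative units.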

[14] = biological target: Cytochrome P450 1A2 (Homo sapiens) (UniProt P05177); test: Cytochrome P450 Family 1 Subfamily A Member 2 (CYP1A2) small molecule antagonists: luciferase reporter qHTS assay (AID 1671199); further: nearly all actives have a fitted effect of over 50% in size; further: potency means the concentration at half of the fitted maximal effect
Outline: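 Read-out is luminescence from luciferin detection reagent (20 min) proportional to CYP1A2 activity; compounds in DMSO preincubated 10 min with enzyme and proluciferin substrate, then NADPH regeneration solution, 1 h, room temperature.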

Voltage-gated inwardly rectifying potassium channel KCNH2 (Homo sapiens), sequence (Q12809 whole entry, looked up): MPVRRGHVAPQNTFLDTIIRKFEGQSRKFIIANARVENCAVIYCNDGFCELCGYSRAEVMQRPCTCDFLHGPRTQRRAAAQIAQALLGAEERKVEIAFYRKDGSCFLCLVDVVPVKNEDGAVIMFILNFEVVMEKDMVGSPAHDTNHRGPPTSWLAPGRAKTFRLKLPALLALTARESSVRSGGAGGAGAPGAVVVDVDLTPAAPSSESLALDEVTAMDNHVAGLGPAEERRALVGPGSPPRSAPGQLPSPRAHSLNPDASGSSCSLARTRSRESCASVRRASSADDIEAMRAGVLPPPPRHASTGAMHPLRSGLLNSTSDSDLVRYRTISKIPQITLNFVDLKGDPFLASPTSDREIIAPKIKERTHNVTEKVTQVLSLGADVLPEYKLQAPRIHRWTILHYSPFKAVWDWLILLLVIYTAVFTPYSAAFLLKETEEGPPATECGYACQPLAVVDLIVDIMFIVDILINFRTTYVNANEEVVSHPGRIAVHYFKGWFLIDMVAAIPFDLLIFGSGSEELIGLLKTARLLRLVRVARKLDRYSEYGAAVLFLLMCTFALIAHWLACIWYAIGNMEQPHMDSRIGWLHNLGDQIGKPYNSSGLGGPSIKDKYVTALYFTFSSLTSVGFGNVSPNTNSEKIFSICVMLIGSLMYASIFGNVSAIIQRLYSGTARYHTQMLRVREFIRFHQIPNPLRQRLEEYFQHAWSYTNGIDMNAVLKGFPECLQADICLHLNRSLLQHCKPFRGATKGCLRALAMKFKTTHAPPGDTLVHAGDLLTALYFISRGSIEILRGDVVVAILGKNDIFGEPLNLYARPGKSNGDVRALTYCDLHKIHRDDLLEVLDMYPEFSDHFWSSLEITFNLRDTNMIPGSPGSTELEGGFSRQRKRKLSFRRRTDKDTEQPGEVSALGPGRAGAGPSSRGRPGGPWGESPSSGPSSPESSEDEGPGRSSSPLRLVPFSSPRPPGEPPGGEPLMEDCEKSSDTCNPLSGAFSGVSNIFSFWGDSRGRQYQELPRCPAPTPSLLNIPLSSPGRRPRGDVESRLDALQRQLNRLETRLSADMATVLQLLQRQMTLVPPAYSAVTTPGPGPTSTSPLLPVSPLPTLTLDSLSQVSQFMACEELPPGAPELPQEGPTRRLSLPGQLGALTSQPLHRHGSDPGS
Cytochrome P450 2C9 (Homo sapiens), sequence (P11712 whole entry, looked up): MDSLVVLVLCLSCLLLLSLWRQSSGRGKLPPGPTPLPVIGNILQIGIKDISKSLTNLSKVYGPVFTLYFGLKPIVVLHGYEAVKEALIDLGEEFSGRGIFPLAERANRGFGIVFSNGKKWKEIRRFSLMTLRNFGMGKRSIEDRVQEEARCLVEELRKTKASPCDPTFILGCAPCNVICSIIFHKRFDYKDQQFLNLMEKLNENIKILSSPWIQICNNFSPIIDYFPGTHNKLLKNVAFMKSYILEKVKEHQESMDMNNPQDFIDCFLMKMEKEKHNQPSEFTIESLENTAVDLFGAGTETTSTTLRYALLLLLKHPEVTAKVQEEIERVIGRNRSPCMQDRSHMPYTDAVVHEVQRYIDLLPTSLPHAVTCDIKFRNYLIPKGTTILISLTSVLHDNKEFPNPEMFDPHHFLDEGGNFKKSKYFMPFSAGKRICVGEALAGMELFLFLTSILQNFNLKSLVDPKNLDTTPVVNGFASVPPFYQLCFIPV
Cytochrome P450 3A4 (Homo sapiens), sequence (P08684 whole entry, looked up): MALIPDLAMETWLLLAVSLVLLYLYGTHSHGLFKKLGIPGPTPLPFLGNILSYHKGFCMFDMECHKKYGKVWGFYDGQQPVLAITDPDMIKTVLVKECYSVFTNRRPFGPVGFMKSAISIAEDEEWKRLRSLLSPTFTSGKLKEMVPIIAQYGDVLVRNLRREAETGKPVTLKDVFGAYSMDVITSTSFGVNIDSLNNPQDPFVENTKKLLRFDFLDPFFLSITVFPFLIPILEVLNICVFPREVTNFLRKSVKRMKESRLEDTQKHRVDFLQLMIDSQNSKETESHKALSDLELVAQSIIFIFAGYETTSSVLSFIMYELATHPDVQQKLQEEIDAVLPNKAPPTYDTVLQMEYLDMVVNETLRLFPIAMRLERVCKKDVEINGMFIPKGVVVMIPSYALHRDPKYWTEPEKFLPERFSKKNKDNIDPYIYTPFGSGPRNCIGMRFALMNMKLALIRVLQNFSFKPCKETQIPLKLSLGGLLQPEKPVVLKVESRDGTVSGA
Cytochrome P450 2C19 (Homo sapiens), sequence (P33261 whole entry, looked up): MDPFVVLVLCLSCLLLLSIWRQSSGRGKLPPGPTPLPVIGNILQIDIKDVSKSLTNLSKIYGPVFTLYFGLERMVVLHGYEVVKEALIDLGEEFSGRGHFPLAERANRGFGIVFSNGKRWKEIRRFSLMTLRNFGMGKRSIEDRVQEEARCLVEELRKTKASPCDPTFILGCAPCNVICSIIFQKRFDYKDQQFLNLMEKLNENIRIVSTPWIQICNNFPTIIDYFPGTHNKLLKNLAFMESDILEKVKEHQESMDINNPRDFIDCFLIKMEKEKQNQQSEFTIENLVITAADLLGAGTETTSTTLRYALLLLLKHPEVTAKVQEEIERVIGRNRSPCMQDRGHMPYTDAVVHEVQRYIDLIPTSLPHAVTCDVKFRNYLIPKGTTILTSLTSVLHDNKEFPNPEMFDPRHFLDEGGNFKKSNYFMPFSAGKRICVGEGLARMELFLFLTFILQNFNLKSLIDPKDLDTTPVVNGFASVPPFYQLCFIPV
Nuclear receptor subfamily 1 group I member 2 (Homo sapiens), sequence (O75469 whole entry, looked up): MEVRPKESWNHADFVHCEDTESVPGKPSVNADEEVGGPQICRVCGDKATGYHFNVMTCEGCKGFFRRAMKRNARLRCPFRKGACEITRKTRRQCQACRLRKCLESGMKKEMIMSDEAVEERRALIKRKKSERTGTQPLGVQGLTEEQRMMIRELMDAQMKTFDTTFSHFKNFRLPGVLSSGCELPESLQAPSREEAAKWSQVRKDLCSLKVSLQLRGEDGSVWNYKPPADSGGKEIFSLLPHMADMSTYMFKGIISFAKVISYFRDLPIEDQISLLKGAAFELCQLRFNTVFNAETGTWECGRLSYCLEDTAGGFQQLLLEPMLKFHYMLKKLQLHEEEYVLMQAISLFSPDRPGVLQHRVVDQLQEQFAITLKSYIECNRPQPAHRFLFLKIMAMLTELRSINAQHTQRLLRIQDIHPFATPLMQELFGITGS
Cytochrome P450 2D6 (Homo sapiens), sequence (P10635 whole entry, looked up): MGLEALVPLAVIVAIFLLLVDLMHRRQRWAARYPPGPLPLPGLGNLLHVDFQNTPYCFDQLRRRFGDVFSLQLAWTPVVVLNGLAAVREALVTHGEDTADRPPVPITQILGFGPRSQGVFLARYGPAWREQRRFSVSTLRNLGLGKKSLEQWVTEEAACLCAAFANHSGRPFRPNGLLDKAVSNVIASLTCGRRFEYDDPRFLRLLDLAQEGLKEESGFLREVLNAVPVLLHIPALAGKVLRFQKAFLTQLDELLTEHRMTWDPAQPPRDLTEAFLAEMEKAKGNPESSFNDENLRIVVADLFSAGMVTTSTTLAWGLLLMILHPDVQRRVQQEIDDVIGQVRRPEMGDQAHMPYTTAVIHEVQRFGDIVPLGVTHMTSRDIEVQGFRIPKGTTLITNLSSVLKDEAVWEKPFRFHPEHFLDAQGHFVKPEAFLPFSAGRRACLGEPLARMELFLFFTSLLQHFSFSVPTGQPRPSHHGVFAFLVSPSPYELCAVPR
Nuclear receptor subfamily 1 group I member 2 (Rattus norvegicus), sequence (Q9R1A7 whole entry, looked up): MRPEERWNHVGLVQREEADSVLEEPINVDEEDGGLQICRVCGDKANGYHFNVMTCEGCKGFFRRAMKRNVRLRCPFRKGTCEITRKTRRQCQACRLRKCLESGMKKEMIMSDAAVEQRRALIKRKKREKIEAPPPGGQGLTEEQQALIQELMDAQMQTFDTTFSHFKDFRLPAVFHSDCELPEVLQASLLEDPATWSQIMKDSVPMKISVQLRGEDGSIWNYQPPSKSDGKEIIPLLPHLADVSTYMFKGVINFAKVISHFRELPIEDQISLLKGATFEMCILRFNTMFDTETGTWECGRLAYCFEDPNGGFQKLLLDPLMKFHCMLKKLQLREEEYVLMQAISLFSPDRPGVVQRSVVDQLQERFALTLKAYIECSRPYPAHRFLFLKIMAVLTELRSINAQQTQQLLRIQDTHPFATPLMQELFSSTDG
Cytochrome P450 1A2 (Homo sapiens), sequence (P05177 whole entry, looked up): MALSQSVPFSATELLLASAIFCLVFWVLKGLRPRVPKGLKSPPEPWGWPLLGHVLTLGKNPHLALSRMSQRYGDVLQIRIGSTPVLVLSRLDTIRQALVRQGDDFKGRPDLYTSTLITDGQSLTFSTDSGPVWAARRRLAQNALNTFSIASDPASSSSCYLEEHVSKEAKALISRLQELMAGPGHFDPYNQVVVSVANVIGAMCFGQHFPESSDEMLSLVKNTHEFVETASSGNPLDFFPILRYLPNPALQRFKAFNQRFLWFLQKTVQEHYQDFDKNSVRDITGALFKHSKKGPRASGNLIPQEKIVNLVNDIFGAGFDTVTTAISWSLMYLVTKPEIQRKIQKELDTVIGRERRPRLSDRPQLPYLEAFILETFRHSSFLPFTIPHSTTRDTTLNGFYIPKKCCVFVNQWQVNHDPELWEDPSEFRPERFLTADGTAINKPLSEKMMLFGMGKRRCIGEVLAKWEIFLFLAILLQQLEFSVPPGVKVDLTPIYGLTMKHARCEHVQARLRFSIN

SMILES | Potency [1] | Potency [2] | outcome [3] | Potency [4] | Potency [5] | max activation [6] | Potency [7] | Potency [8] | Potency [9] | Potency [10] | Potency [11] | Potency [12] | Potency [13] | Potency [14]
CC(=O)Oc1cc(C(C)C)c(OCCN(C)C)cc1C | inactive | inactive | inactive | inactive | inactive | -1.16% | inactive | inactive | 15.5 µM (active) | inactive | inactive | inactive | inactive | –
C=CC(C)(O)CC/C=C(\C)CCC=C(C)C (stereo not given) | inactive | inactive | inactive | inactive | inactive | 3.74% | inactive | inactive | – | 17.8 µM (active) | 31.7 µM (active) | – | – | 31.7 µM (active)
CCCN(CCC)C(=O)C(CCC(=O)O)NC(=O)c1ccccc1 (stereo not given) | inactive | inactive | inactive | inactive | inactive | 0.444% | inactive | inactive | inactive | inactive | inactive | inactive | inactive | inactive
CCCNC(C)C(=O)Nc1c(C)csc1C(=O)OC (stereo not given) | inactive | inactive | inactive | inactive | inactive | -1.55% | inactive | inactive | inactive | inactive | inactive | inactive | inactive | –
COc1ccccc1OCC(O)COC(N)=O (stereo not given) | inactive | inactive | inactive | inactive | inactive | 0.101% | inactive | inactive | – | – | inactive | inactive | inactive | inactive
Cc1nc(N)nc(N)c1-c1ccc(Cl)c(Cl)c1 | inactive | inactive | inactive | inactive | inactive | – | – | – | 2.19 µM (active) | inactive | – | – | inactive | inactive
Cn1cnc2c(F)c(Nc3ccc(Br)cc3Cl)c(C(=O)NOCCO)cc21 | inactive | inactive | inactive | inactive | inactive | – | – | – | inactive | 8.71 µM (active) | – | inactive | – | –
COC(C)CCO (stereo not given) | inactive | inactive | inactive | inactive | inactive | – | – | – | inactive | inactive | inactive | inactive | inactive | inactive
CC(=O)OC1C2(C)CCC(C2)C1(C)C (stereo not given) | inactive | inactive | inactive | inactive | inactive | – | – | – | inactive | inactive | – | inactive | inactive | –
Clc1cccc(-c2cc(Cl)cc(Cl)c2)c1 | inactive | inactive | inactive | inactive | 59 µM (active) | – | – | – | inactive | 30.6 µM (active) | – | inactive | inactive | –
O=C(O[C@@H](C(=O)O)[C@@H](OC(=O)c1ccccc1)C(=O)O)c1ccccc1 | inactive | inactive | inactive | inactive | inactive | – | – | – | 40.6 µM (active) | 45.6 µM (active) | inactive | inactive | inactive | 72.2 µM (active)
CCCC(CCC)(C(=O)OCC)C(=O)OCC | inactive | inactive | inactive | inactive | inactive | – | – | – | inactive | inactive | – | inactive | inactive | –
CC(C)OC(C)C | inactive | inactive | inactive | inactive | inactive | – | – | – | inactive | inactive | – | inactive | inactive | inactive
COc1cc(Cl)ccc1Cl | inactive | inactive | inactive | inactive | inactive | – | – | – | inactive | inactive | inactive | inactive | inactive | –
CCCCCCn1c(=O)c2c(ncn2C)n(C)c1=O | inactive | inactive | inactive | inactive | inactive | – | – | – | inactive | 30.9 µM (active) | inactive | inactive | inactive | 15.5 µM (active)
CCCCCCCOC(=O)CCC | inactive | inactive | inactive | inactive | inactive | – | – | – | 20 µM (active) | 79.6 µM (active) | inactive | inactive | inactive | –
OCCN(CCO)CCN(CCO)CCO | inactive | inactive | inactive | inactive | inactive | – | – | – | inactive | inactive | inactive | inactive | inactive | inactive
CCOC(=O)C1CC(=O)C(=C(O)C2CC2)C(=O)C1 (stereo not given) | inactive | inactive | inactive | inactive | inactive | – | – | – | inactive | 71 µM (active) | – | inactive | inactive | inactive
CCN(CC)C(=O)N(CC)CC | inactive | inactive | inactive | inactive | inactive | – | – | – | inactive | – | inactive | inactive | inactive | –
